Source: PubChem BioAssay AID1159580 (chemical genetic matrix, 2015)
“And” between values parts separate entries of the source, which are not always exact repeats. Equal values may be shown once. Out of some 5,500 compounds screened, about 2,000 (36%) were called active. About 18% were inconclusive and are not listed. No stated cut-off is given here; in the data, active means normalized growth mostly below about 0.91 (no sharp cut-off); inconclusive means no clear call, values can overlap the other calls; inactive means mostly above about 0.92. The list shows a part of the results.

Test: chemical genetic growth profiling, strain panel (AID 1159580);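 further: tested at 20 µM; growth read once vehicle control cultures reached saturation at 30 °C; 1 = growth at the plate median or of vehicle wells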
Conditions: S. cerevisiae deletion strains, growth OD

Measured: normalized growth

CC(C)[N+](C)(CCC(C(N)=O)(c1ccccc1)c1ccccc1)C(C)C
inactive: locus YAL013W, strain DEP1, stronger effect = lower value 1.01 | locus YAL021C, strain ccr4, stronger effect = lower value 0.997 | locus YAL026C, strain drs2, stronger effect = lower value 0.999 | locus YAL030W, strain snc1, stronger effect = lower value 0.993 | locus YBL061C, strain skt5, stronger effect = lower value 0.992 | locus YBR009C, strain hhf1, stronger effect = lower value 0.994 | locus YBR021W, strain FUR4, stronger effect = lower value 1 | locus YBR023C, strain chs3, stronger effect = lower value 0.979 | locus YBR171W, strain sec66, stronger effect = lower value 0.987 | locus YBR229C, strain ROT2, stronger effect = lower value 1.01 | locus YBR231C, strain swc5, stronger effect = lower value 0.991 | locus YBR279W, strain paf1, stronger effect = lower value 0.97 | locus YCL011C, strain gbp2, stronger effect = lower value 0.966 | locus YCL016C, strain dcc1, stronger effect = lower value 0.953 | locus YCL029C, strain bik1, stronger effect = lower value 1 | locus YCL061C, strain MRC1, stronger effect = lower value 0.97 | locus YCL069W, strain vba3, stronger effect = lower value 0.993 | locus YCR088W, strain abp1, stronger effect = lower value 0.986 | locus YDL005C, strain med2, stronger effect = lower value 0.996 | locus YDL035C, strain GPR1, stronger effect = lower value 1.01 | locus YDL040C, strain nat1, stronger effect = lower value 0.996 | locus YDL074C, strain BRE1, stronger effect = lower value 1.01 | locus YDL101C, strain DUN1, stronger effect = lower value 1.01 | locus YDL185W, strain tfp1, stronger effect = lower value 0.996 | locus YDL192W, strain arf1, stronger effect = lower value 1 | locus YDR001C, strain nth1, stronger effect = lower value 0.987 | locus YDR069C, strain doa4, stronger effect = lower value 1 | locus YDR101C, strain arx1, stronger effect = lower value 0.999 | locus YDR137W, strain rgp1, stronger effect = lower value 0.987 | locus YDR150W, strain NUM1, stronger effect = lower value 1.01 | locus YDR159W, strain sac3, stronger effect = lower value 0.997 | locus YDR162C, strain NBP2, stronger effect = lower value 1 | locus YDR195W, strain ref2 1.02 | locus YDR297W, strain sur2, stronger effect = lower value 0.991 | locus YDR318W, strain mcm21, stronger effect = lower value 0.999 | locus YDR334W, strain swr1, stronger effect = lower value 0.981 | locus YDR335W, strain msn5, stronger effect = lower value 0.99 | locus YDR388W, stronger effect = lower value 1 | locus YDR392W, strain spt3, stronger effect = lower value 0.9 | locus YDR502C, strain sam2, stronger effect = lower value 0.986 | locus YEL003W, strain gim4, stronger effect = lower value 1.01 | locus YEL037C, strain rad23, stronger effect = lower value 0.987 | locus YEL061C, strain CIN8 (second series), stronger effect = lower value 0.988 | locus YEL061C, strain CIN8, stronger effect = lower value 0.999 | locus YER015W, strain faa2, stronger effect = lower value 0.995 | locus YER016W, strain bim1, stronger effect = lower value 0.998 | locus YER110C, stronger effect = lower value 1 | locus YER111C, strain swi4, stronger effect = lower value 0.981 | locus YER155C, strain BEM2 (second series), stronger effect = lower value 1 | locus YER155C, strain BEM2, stronger effect = lower value 1.02 | locus YER167W, strain BCK2, stronger effect = lower value 0.999 | locus YFR010W, strain ubp6, stronger effect = lower value 0.986 | locus YGL078C, strain dbp3, stronger effect = lower value 0.996 | locus YGL086W, strain mad1, stronger effect = lower value 1 | locus YGL167C, strain pmr1, stronger effect = lower value 0.989 | locus YGL173C, strain kem1, stronger effect = lower value 0.998 | locus YGL227W, strain vid30, stronger effect = lower value 0.98 | locus YGL240W, strain doc1, stronger effect = lower value 1 | locus YGL248W, strain PDE1, stronger effect = lower value 1 | locus YGL253W, strain hxk2, stronger effect = lower value 0.983 | locus YGR135W, strain pre9, stronger effect = lower value 0.978 | locus YGR252W, strain gcn5, stronger effect = lower value 0.896 | locus YHR013C, strain ard1, stronger effect = lower value 0.961 | locus YHR027C, strain rpn1, stronger effect = lower value 0.997 | locus YHR030C, strain SLT2, stronger effect = lower value 0.998 and 1 | locus YHR079C, strain IRE1 (second series), stronger effect = lower value 0.998 | locus YHR079C, strain IRE1, stronger effect = lower value 0.994 | locus YHR094C, strain hxt1, stronger effect = lower value 0.995 | locus YHR129C, strain ARP1, stronger effect = lower value 1.01 | locus YHR142W, strain chs7, stronger effect = lower value 0.939 | locus YHR200W, strain rpn10, stronger effect = lower value 1 | locus YIL066C, strain RNR3, stronger effect = lower value 1.01 | locus YIL073C, strain SPO22, stronger effect = lower value 0.988 | locus YIL125W, strain kgd1, stronger effect = lower value 0.993 | locus YIR030C, strain dcg1, stronger effect = lower value 1.02 | locus YJL092W, strain hpr5, stronger effect = lower value 0.986 | locus YJL095W, strain BCK1 (second series), stronger effect = lower value 0.988 | locus YJL095W, strain BCK1, stronger effect = lower value 1.01 | locus YJL115W, strain asf1, stronger effect = lower value 0.993 | locus YJL129C, strain trk1, stronger effect = lower value 0.991 | locus YJL134W, strain LCB3, stronger effect = lower value 1.02 | locus YJL154C, strain vps35, stronger effect = lower value 1 | locus YJL164C, strain tpk1, stronger effect = lower value 0.987 | locus YJL166W, strain qcr8, stronger effect = lower value 0.972 | locus YJL168C, strain set2, stronger effect = lower value 0.99 | locus YJL187C, strain SWE1 (second series), stronger effect = lower value 1.01 | locus YJL187C, strain SWE1, stronger effect = lower value 1 | locus YJR043C, strain POL32, stronger effect = lower value 1.01 | locus YJR066W, strain TOR1, stronger effect = lower value 0.943 | locus YKL009W, strain mrt4, stronger effect = lower value 1 | locus YKL068W, stronger effect = lower value 0.998 | locus YKL085W, strain MDH1 (second series), stronger effect = lower value 0.995 | locus YKL085W, strain MDH1, stronger effect = lower value 0.995 | locus YKL160W, strain elf1, stronger effect = lower value 0.961 | locus YKL190W, strain CNB1, stronger effect = lower value 0.98 | locus YKR001C, strain vps1, stronger effect = lower value 0.997 | locus YKR026C, strain gcn3, stronger effect = lower value 0.998 | locus YKR091W, strain srl3, stronger effect = lower value 0.992 | locus YLL001W, strain dnm1, stronger effect = lower value 0.96 | locus YLL026W, stronger effect = lower value 0.99 | locus YLL041C, strain sdh2, stronger effect = lower value 0.995 | locus YLR027C, strain aat2, stronger effect = lower value 0.994 | locus YLR039C, strain RIC1, stronger effect = lower value 1.07 | locus YLR058C, strain SHM2, stronger effect = lower value 1.01 | locus YLR102C, strain apc9, stronger effect = lower value 0.999 | locus YLR113W, strain HOG1, stronger effect = lower value 1.04 | locus YLR221C, strain rsa3, stronger effect = lower value 0.972 | locus YLR258W, strain gsy2, stronger effect = lower value 0.98 | locus YLR262C, strain YPT6 (second series), stronger effect = lower value 1 | locus YLR262C, strain YPT6, stronger effect = lower value 1.03 | locus YLR268W, strain sec22, stronger effect = lower value 0.987 | locus YLR320W, strain mms22, stronger effect = lower value 0.971 | locus YLR330W, strain CHS5, stronger effect = lower value 1.01 | locus YLR342W, strain FKS1 (second series), stronger effect = lower value 1.02 | locus YLR342W, strain FKS1, stronger effect = lower value 0.994 | locus YLR357W, strain rsc2, stronger effect = lower value 0.971 | locus YLR370C, strain arc18, stronger effect = lower value 0.975 | locus YLR371W, strain rom2, stronger effect = lower value 0.981 | locus YLR384C, strain iki3, stronger effect = lower value 0.991 | locus YLR418C, strain cdc73, stronger effect = lower value 0.923 | locus YML016C, strain PPZ1, stronger effect = lower value 1.01 | locus YML032C, strain rad52, stronger effect = lower value 0.993 | locus YML120C, strain ndi1, stronger effect = lower value 0.946 | locus YML124C, strain tub3, stronger effect = lower value 0.993 | locus YMR058W, strain fet3, stronger effect = lower value 0.998 | locus YMR078C, strain ctf18, stronger effect = lower value 1 | locus YMR125W, strain sto1, stronger effect = lower value 0.978 | locus YMR129W, stronger effect = lower value 0.996 | locus YMR205C, strain PFK2, stronger effect = lower value 0.974 | locus YMR223W, strain ubp8, stronger effect = lower value 0.987 | locus YMR231W, strain pep5, stronger effect = lower value 1 | locus YMR307W, strain GAS1, stronger effect = lower value 0.9 | locus YNL067W, strain RPL9B, stronger effect = lower value 0.997 | locus YNL071W, strain lat1, stronger effect = lower value 0.983 | locus YNL128W, strain TEP1, stronger effect = lower value 1.01 | locus YNL153C, strain GIM3, stronger effect = lower value 1.01 | locus YNL183C, strain NPR1, stronger effect = lower value 0.964 | locus YNL209W, strain ssb2, stronger effect = lower value 0.986 | locus YNL233W, strain BNI4, stronger effect = lower value 1.01 | locus YNL248C, strain rpa49, stronger effect = lower value 0.992 | locus YNL250W, strain rad50, stronger effect = lower value 0.987 | locus YNL271C, strain bni1, stronger effect = lower value 1 | locus YNL298W, strain CLA4, stronger effect = lower value 1 | locus YNL307C, strain MCK1, stronger effect = lower value 0.988 | locus YNL322C, strain KRE1 (second series), stronger effect = lower value 0.966 | locus YNR049C, strain mso1, stronger effect = lower value 0.995 | locus YNR052C, strain pop2, stronger effect = lower value 0.995 | locus YOL012C, strain htz1 0.833 | locus YOL147C, strain pex11, stronger effect = lower value 1 | locus YOR001W, strain rrp6, stronger effect = lower value 1.03 | locus YOR061W, strain CKA2, stronger effect = lower value 1.01 | locus YOR069W, strain VPS5, stronger effect = lower value 1.01 | locus YOR070C, strain gyp1, stronger effect = lower value 1 | locus YOR080W, strain dia2, stronger effect = lower value 1 | locus YOR083W, strain WHI5, stronger effect = lower value 0.963 | locus YOR106W, strain vam3, stronger effect = lower value 0.976 | locus YOR136W, strain idh2, stronger effect = lower value 0.985 | locus YOR144C, strain elg1, stronger effect = lower value 1 | locus YOR184W, strain ser1, stronger effect = lower value 0.979 | locus YOR231W, strain MKK1, stronger effect = lower value 0.972 | locus YOR265W, strain rbl2, stronger effect = lower value 0.994 | locus YOR270C, strain vph1, stronger effect = lower value 0.984 | locus YOR290C, strain snf2, stronger effect = lower value 0.923 | locus YOR316C, strain cot1, stronger effect = lower value 1.01 | locus YPL051W, strain arl3, stronger effect = lower value 0.998 | locus YPL055C, strain LGE1, stronger effect = lower value 0.991 | locus YPL078C, strain atp4, stronger effect = lower value 0.974 | locus YPL106C, strain sse1, stronger effect = lower value 0.961 | locus YPL240C, strain hsp82, stronger effect = lower value 1 | locus YPL256C, strain CLN2, stronger effect = lower value 1 | locus YPR119W, strain clb2, stronger effect = lower value 0.991 | locus YPR141C, strain kar3, stronger effect = lower value 0.993 | locus YPR163C, strain tif3, stronger effect = lower value 0.998 | locus YPR167C, strain met16, stronger effect = lower value 0.979 | strain wtn01, stronger effect = lower value 0.98
